# Assay results reported in PubChem BioAssay (NCI).
# Compounds without any hit were thinned out: in the full panel of roughly 79,000, 15% have a hit. Unmarked numbers belong to inactive results. Calls of active or inactive are those of the source. Rule as the data show it: active = growth inhibition above about 70%; inactive = the rest.
# Assays:
# [1] = NCI Yeast Anticancer Drug Screen. Data for the rad50 strain (AID 155);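 also: 0% = growth of vehicle-only cultures of the same strain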; details: S. cerevisiae rad50 strain growth inhibition, stronger effect = higher value
# Procedure, shortened: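 DNA repair mutant yeast, compound exposure, growth read-out; inhibition is taken relative to vehicle.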
# [2] = NCI Yeast Anticancer Drug Screen. Data for the mec2-1 strain (AID 157); details: S. cerevisiae mec2-1 strain, stronger effect = higher value
# Procedure, shortened: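 Yeast mec2-1 mutant treated with compound. Readout: growth inhibition vs vehicle controls.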
# [3] = NCI Yeast Anticancer Drug Screen. Data for the sgs1 mgt1 strain (AID 161);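 also: 0% = growth of cultures given vehicle only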; details: S. cerevisiae sgs1 mgt1 strain, stronger effect = higher value
# Procedure, shortened: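 Genetically altered yeast, compound exposure, growth inhibition relative to vehicle.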
# [4] = NCI Yeast Anticancer Drug Screen. Data for the cln2 rad14 strain (AID 165);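 also: 0% = growth equal to vehicle treated cultures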; details: S. cerevisiae cln2 rad14 strain, stronger effect = higher value
# Procedure, shortened: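 cln2 rad14 yeast strain; compound exposure; growth inhibition read vs vehicle controls.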
# [5] = NCI Yeast Anticancer Drug Screen. Data for the bub3 strain (AID 167); details: S. cerevisiae bub3 mutant strain, stronger effect = higher value
# Procedure, shortened: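 In this screen, a yeast mutant lacking normal mitotic checkpoint function is challenged with compound. Relative growth versus vehicle gives the inhibition value.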
# [6] = NCI Yeast Anticancer Drug Screen. Data for the mlh1 rad18 strain (AID 175); details: S. cerevisiae mlh1 rad18 strain growth inhibition, stronger effect = higher value
# Procedure, shortened: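 Yeast w/ defined DNA-repair lesions; compound exposure; growth vs vehicle controls → % inhibition.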
# [7] = at 5.0 µM (retest, dose inferred, filed as 0.5)
# [8] = at 50.0 µM (retest, dose inferred, filed as 5.0)
SMILES,"growth inhibition [1, 7]","growth inhibition [1, 8]",growth inhibition ([1]; at 50.0 µM),"growth inhibition [2, 7]","growth inhibition [2, 8]",growth inhibition ([2]; at 50.0 µM),"growth inhibition [3, 7]","growth inhibition [3, 8]",growth inhibition ([3]; at 50.0 µM),"growth inhibition [4, 7]","growth inhibition [4, 8]",growth inhibition ([4]; at 50.0 µM),"growth inhibition [5, 7]","growth inhibition [5, 8]",growth inhibition ([5]; at 50.0 µM),"growth inhibition [6, 7]","growth inhibition [6, 8]",growth inhibition ([6]; at 50.0 µM)
S=c1[nH]c2ccc(Cl)cc2s1,-22%,54%,72.9% (active),-2%,69%,65.8%,-13%,92% (active),82.2% (active),-60%,31%,83.8% (active),-19%,77% (active),42%,-19%,91% (active),87.2% (active)
Cc1ccc(C)c(NC(=O)CCC(=O)C(C#N)c2cccc3ccccc23)c1 (stereo not given),-22%,10%,-25.4%,3%,11%,14.4%,-12%,-4%,15.9%,-6%,8%,-23.5%,-5%,5%,10.3%,1%,3%,20.6%
CCCCOP(=O)(OCCCC)C(NS(=O)(=O)c1ccccc1)(C(=O)OCC)C(F)(F)F (stereo not given),11%,42%,99% (active),7%,28%,99.1% (active),3%,48%,99% (active),16%,63%,99.2% (active),9%,47%,99.2% (active),26%,79% (active),99% (active)
CCCCCCCC1SCC(=O)N1c1nncs1 (stereo not given),-11%,96% (active),-10.8%,0%,65%,-20.4%,0%,95% (active),1.45%,-5%,80% (active),3.1%,19%,95% (active),2.9%,-10%,73% (active),5.7%
CS(=O)(=O)c1snc(N)c1C#N,11%,73% (active),40.9%,23%,85% (active),47.5%,17%,80% (active),50.6%,6%,61%,-10.1%,29%,89% (active),-9.75%,18%,85% (active),68.4%
O=C(Nc1ccccc1)Oc1c(Cl)c(Cl)c(Cl)c(Cl)c1Cl,19%,98% (active),58.4%,13%,99% (active),45.8%,26%,99% (active),55.7%,3%,99% (active),-20.8%,-2%,99% (active),54.4%,6%,98% (active),68.7%
CCOC(=O)c1cnc(SCc2ccc(Cl)cc2Cl)nc1Cl,1%,47%,38.4%,0%,73% (active),54.6%,16%,66%,58.5%,-3%,59%,71.8% (active),0%,54%,25.7%,0%,62%,65%
OCc1ccccc1CC(O)(c1ccccc1)c1ccccc1,-7%,92% (active),97.8% (active),-8%,87% (active),97.3% (active),-7%,94% (active),95.8% (active),-3%,70% (active),75.5% (active),-19%,11%,88.5% (active),-20%,90% (active),94.4% (active)
Cc1ccc(S(=O)(=O)Nc2ccc3c(c2)Cc2cc([N+](=O)[O-])ccc2-3)cc1,45%,60%,78% (active),24%,58%,45.8%,42%,62%,67.2%,45%,52%,48.3%,57%,63%,59.2%,58%,69%,81.3% (active)
O=C(CN(Cc1ccccc1)Cc1ccccc1)c1ccccc1,-2%,31%,19.6%,1%,34%,-1.8%,-2%,33%,16.9%,3%,45%,1.75%,4%,89% (active),79.7% (active),-1%,57%,15.4%
